The values that follow come from the supplement of paper PMC8728848.

This is one part of a sample in which the strongest signals are shown more often than they occur.

What all share (experiment): glycan array binding signal (z-score within array); higher = stronger binding
What all share (details): glycan notation: IUPAC condensed, linker removed

For assay [1], the target named is Gal(b1-4)GlcNAc(b1-3)Gal(b1-4)GlcNAc(b1-3)Gal(b1-4)GlcNAc(b1-2)[Gal(b1-4)GlcNAc(b1-3)Gal(b1-4)GlcNAc(b1-3)Gal(b1-4)GlcNAc(b1-6)]Man(a1-6)[Gal(b1-4)GlcNAc(b1-3)Gal(b1-4)GlcNAc(b1-3)Gal(b1-4)GlcNAc(b1-2)Man(a1-3)]Man(b1-4)GlcNAc(b1-4)[Fuc(a1-6)]GlcNAc. In a few lines:
(§1)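 Glycan array data came from 3228 arrays in the Consortium for Functional Glycomics database, and only arrays with an available protein sequence were kept. Glycan names were put into IUPAC-condensed notation, and columns mapping to the same glycan were averaged. The binding signal is a within-array Z-score, averaged across arrays of one protein sequence run at different concentrations or buffers and across linkers. A negative Z-score can be read as non-binding.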

Assay [2] deals with Gal(b1-4)GlcNAc(b1-3)Gal(b1-4)GlcNAc(b1-3)Gal(b1-4)GlcNAc(b1-3)Gal(b1-4)GlcNAc(b1-2)[Gal(b1-4)GlcNAc(b1-3)Gal(b1-4)GlcNAc(b1-3)Gal(b1-4)GlcNAc(b1-3)Gal(b1-4)GlcNAc(b1-6)]Man(a1-6)[Gal(b1-4)GlcNAc(b1-3)Gal(b1-4)GlcNAc(b1-3)Gal(b1-4)GlcNAc(b1-3)Gal(b1-4)GlcNAc(b1-2)Man(a1-3)]Man(b1-4)GlcNAc(b1-4)[Fuc(a1-6)]GlcNAc. The essentials: as §1
In assay [3] the target is Gal(b1-4)GlcNAc(b1-3)Gal(b1-4)GlcNAc(b1-3)Gal(b1-4)GlcNAc(b1-3)Gal(b1-4)GlcNAc(b1-3)Gal(b1-4)GlcNAc(b1-2)[Gal(b1-4)GlcNAc(b1-3)Gal(b1-4)GlcNAc(b1-3)Gal(b1-4)GlcNAc(b1-3)Gal(b1-4)GlcNAc(b1-3)Gal(b1-4)GlcNAc(b1-6)]Man(a1-6)[Gal(b1-4)GlcNAc(b1-3)Gal(b1-4)GlcNAc(b1-3)Gal(b1-4)GlcNAc(b1-3)Gal(b1-4)GlcNAc(b1-3)Gal(b1-4)GlcNAc(b1-2)Man(a1-3)]Man(b1-4)GlcNAc(b1-4)[Fuc(a1-6)]GlcNAc. In a few lines: as §1

The target in a further assay is Gal3S(b1-4)Glc. In a few lines:
as §1

For assay [4], the target named is Gal3S(b1-4)[Fuc(a1-3)]Glc6S. The essentials:
as §1

The next assay deals with Gal6S(b1-4)Glc. The essentials:
as §1

Another assay deals with GalNAc3S(b1-4)GlcNAc. In a few lines: as §1
The target in assay [5] is GlcNAc(b1-3)Gal(b1-4)GlcNAc(b1-2)Man(a1-3)[GlcNAc(b1-3)Gal(b1-4)GlcNAc(b1-2)Man(a1-6)]Man(b1-4)GlcNAc(b1-4)GlcNAc. In a few lines:
as §1

A further assay has as its target GlcNAc(b1-3)GalNAc. In a few lines: as §1
For assay [6], the target named is Man(a1-3)[Man(a1-6)]Man(b1-4)GlcNAc(b1-4)[Fuc(a1-6)]GlcNAc. In a few lines:
as §1

For assay [7], the target named is Neu5Ac(a2-3)Gal(b1-3)GlcNAc(b1-2)Man(a1-3)[GlcNAc(b1-4)][Neu5Ac(a2-3)Gal(b1-3)GlcNAc(b1-2)Man(a1-6)]Man(b1-4)GlcNAc(b1-4)GlcNAc. In a few lines:
as §1

Assay [8] has as its target Neu5Ac(a2-3)Gal(b1-3)GlcNAc(b1-4)Gal(b1-4)Glc. The essentials:
as §1

Assay [9] deals with Neu5Ac(a2-3)Gal(b1-4)GlcNAc(b1-2)Man(a1-3)[Neu5Ac(a2-6)Gal(b1-4)GlcNAc(b1-2)Man(a1-6)]Man(b1-4)GlcNAc(b1-4)GlcNAc. The essentials:
as §1

Assay [10] deals with Neu5Ac(a2-3)Gal(b1-4)GlcNAc(b1-2)[Neu5Ac(a2-3)Gal(b1-4)GlcNAc(b1-6)]Man(a1-6)[Neu5Ac(a2-3)Gal(b1-4)GlcNAc(b1-2)Man(a1-3)][GlcNAc(b1-4)]Man(b1-4)GlcNAc(b1-4)GlcNAc. In a few lines:
as §1

For assay [11], the target named is Neu5Ac(a2-3)Gal(b1-4)GlcNAc(b1-3)Gal(b1-4)GlcNAc(b1-3)Gal(b1-4)GlcNAc. In a few lines: as §1
Assay [12] addresses Neu5Ac(a2-3)Gal(b1-4)[Fuc(a1-3)]GlcNAc(b1-2)Man. The essentials:
as §1

Assay [13] has as its target Neu5Ac(a2-3)GalNAc(b1-4)GlcNAc. In a few lines:
as §1

The next assay addresses Neu5Ac(a2-6)Gal. In a few lines:
as §1

In assay [14] the target is Neu5Ac(a2-6)Gal(b1-4)GlcNAc(b1-2)Man(a1-3)[GlcNAc(b1-4)][Neu5Ac(a2-6)Gal(b1-4)GlcNAc(b1-2)Man(a1-6)]Man(b1-4)GlcNAc(b1-4)GlcNAc. In a few lines: as §1
For assay [15], the target named is Neu5Ac9Ac(a2-6)Gal(b1-4)GlcNAc. In a few lines:
as §1

Assay [16] has as its target Neu5Gc(a2-3)Gal(b1-4)GlcNAc. In a few lines:
as §1

In a further assay the target is Neu5Gc(a2-6)GalNAc. The essentials: as §1
For assay [17], the target named is Neu5Gc(a2-8)Neu5Gc(a2-6)Gal(b1-4)GlcNAc. The essentials:
as §1

Assay [18] addresses Neu5Gc(b2-6)Gal(b1-4)GlcNAc. The essentials: as §1

B1: AntigenI/IIC123 (Streptococcus mutans), C9E3B4 (protein)
chain: MASMTGGQQMGRIHFHYFKLAVQPQVNKEIRNNNDINIDRTLVAKQSVVKFQLKTADLPAGRDETTSFVLVDPLPSGYQFNPEATKAASPGFDVTYDNATNTVTFKATAATLATFNADLTKSVATIYPTVVGQVLNDGATYKNNFTLTVNDAYGIKSNVVRVTTPGKPNDPDNPNNNYIKPTKVNKNENGVVIDGKTVLAGSTNYYELTWDLDQYKNDRSSADTIQKGFYYVDDYPEEALELRQDLVKITDANGNEVTGVSVDNYTNLEAAPQEIRDVLSKAGIRPKGAFQIFRADNPREFYDTYVKTGIDLKIVSPMVVKKQMGQTGGSYENQAYQIDFGNGYASNIIINNVPKINPKKDVTLTLDPADTNNVDGQTIPLNTVFNYRLIGGIIPADHSEELFEYNFYDDYDQTGDHYTGQYKVFAKVDITFKDGSIIKSGAELTQYTTAEVDTAKGAITIKFKEAFLRSVSIDSAFQAESYIQMKRIAVGTFENTYINTVNGVTYSSLEHHHHHH
On to B1, for which the “glycan array binding signal (z-score)” value in assay [1] is 3.08; in assay [2], 2.31; in assay [3] it was 4.43; with Gal3S(b1-4)Glc, -0.499; in [4], 2.84; with Gal6S(b1-4)Glc, -0.033. In addition, the “glycan array binding signal (z-score)” value in the assay with GalNAc3S(b1-4)GlcNAc is -1.45; in [5] it was 0.67; with GlcNAc(b1-3)GalNAc it was -0.207; in assay [6], -0.768; in assay [7], 0.141; in assay [8], -0.775. In addition, the “glycan array binding signal (z-score)” value in [9] was -0.814; in [10], -1.1; in [11], -0.469; in [12], -0.89; in [13], 0.443; in the assay with Neu5Ac(a2-6)Gal it was 4.55. The “glycan array binding signal (z-score)” value in assay [14] is -0.868; in assay [15], -1.27; in assay [16], -1.14; in the assay with Neu5Gc(a2-6)GalNAc it was -0.987; in [17], -0.326; in assay [18], -0.257.
